# Data taken from PubChem BioAssay (Tox21).
# Inconclusive results are not listed. A call without a number means that no potency is given here. Active and inactive are the calls of the source. Calls come from the whole dose curve; as a rule, active = well fitted inhibition curve with a large enough effect in the signal ratio in the repeat runs, with a control signal flat; inconclusive = weak or mixed curves, or effect the other way; inactive = flat fitted curve, though single readings scatter; the % refers to the signal ratio.
# Biological target: D(2) dopamine receptor (Homo sapiens) (UniProt P14416)
# Sequence (P14416 whole entry, looked up): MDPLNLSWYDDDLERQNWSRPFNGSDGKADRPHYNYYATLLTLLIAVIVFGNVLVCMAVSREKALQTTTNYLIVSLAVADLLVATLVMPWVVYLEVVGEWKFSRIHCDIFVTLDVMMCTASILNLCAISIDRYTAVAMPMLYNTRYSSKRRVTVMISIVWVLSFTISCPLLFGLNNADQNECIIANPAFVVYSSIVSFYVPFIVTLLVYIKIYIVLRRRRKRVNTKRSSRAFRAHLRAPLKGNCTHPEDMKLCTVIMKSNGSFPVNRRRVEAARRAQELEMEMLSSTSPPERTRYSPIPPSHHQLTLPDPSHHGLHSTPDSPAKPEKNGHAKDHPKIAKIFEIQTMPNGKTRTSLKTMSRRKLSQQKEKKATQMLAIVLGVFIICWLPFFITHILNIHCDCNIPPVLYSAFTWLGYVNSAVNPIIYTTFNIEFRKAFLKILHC
# Assay: Dopamine D2 receptor (DRD2) small molecule antagonists, cell-based qHTS assay (AID 1963595)
# Conditions: HEK293-DRD2 cAMP HTRF antagonist mode; series mostly up to 92.4 µM
# From the text: National Center for Advancing Translational Sciences [NCATS]
# Division of Preclinical Innovation [DPI]
# U.S. Environmental Protection Agency [EPA]
# National Institutes of Environmental Health Sciences [NIEHS]
# National Toxicology Program [NTP]
# U.S. Food and Drug Administration [FDA]
# DRD2 is the D2 subtype of the dopamine receptor, which is coupled to Gi subtype of G protein-coupled receptor. This G protein-coupled receptor inhibits adenylyl cyclase activity. The DRD2-HEK293 cell line stably expressing D2 dopamine receptor can be used for screening agonists and antagonists of interactions between D2 and its ligands. The Hek293-DRD2 cAMP assay is based on HTRF technology. It measures changes of cAMP accumulation in response to Gi coupled GPCR activation or inhibition.
# Tox21 Assay Protocol Summary:
# DRD2-Hek293 cells were dispensed at 600 cells/3uL/well in 1536-well white plates using a Multidrop Dispenser. After the assay plates were incubated at a 37 C/5% CO2 incubator for 24 h, 1 uL of Ro20-1724 at final concentration of 0.1 mM was transferred to the assay plate by a Flying Reagent Dispenser. Following Ro20-1724 addition, 23 nL of compound dissolved in DMSO, positive controls or DMSO only was added to the assay plates via Wako pintool station. The assay plates were incubated at room temperature for 10 min. Next, 1 uL of mixture of NKH477 (final concentration at 200 nM) and quinpirole (final concentration at 12 nM) was added into the plates. After the assay plates were incubated at room temperature for an additional 30 min, 2.5 ul/well of cAMP-d2 and 2.5 ul/well of anti-cAMP-cryptate were added respectively into the assay plates using a Flying Reagent Dispenser. The plates were incubated at room temperature for 1 h. The fluorescence intensity in the plates was measured at 340 nm excitation and 665 & 620 nm emission by an Envision plate reader.
row,SMILES,Potency
1,OC[C@@H](O)[C@H]1O[C@@H]2O[C@H](C(Cl)(Cl)Cl)O[C@@H]2[C@H]1O,inactive
2,COC(=O)NS(=O)(=O)c1ccc(N)cc1,inactive
3,COC(=O)Nc1nc2ccccc2[nH]1,inactive
4,C[N+](C)(C)C,inactive
5,O=C(CCl)CCl,inactive
6,COP(=O)(NC(C)=O)SC (stereo not given),inactive
7,COC(=O)c1sccc1S(=O)(=O)NC(=O)Nc1nc(C)nc(OC)n1,inactive
8,O=C(O)c1ccccn1,inactive
9,COC(=O)c1ccc(CBr)cc1,inactive
10,NNC(N)=S,inactive
11,CC(=O)CCC(C)=O,inactive
12,CCC(=O)Nc1ccc(Cl)c(Cl)c1,inactive
13,COc1cc2c(cc1OC)[C@@]13CCN4CC5=CCO[C@H]6CC(=O)N2[C@H]1[C@H]6[C@H]5C[C@H]43,inactive
14,C[C@@H]1O[C@@H](O[C@H]2C[C@@H](O)[C@]3(CO)[C@H]4[C@H](O)C[C@]5(C)[C@@H](C6=CC(=O)OC6)CC[C@]5(O)[C@@H]4CC[C@]3(O)C2)[C@H](O)[C@H](O)[C@H]1O,inactive
15,Cc1ccc(N=C=O)cc1N=C=O,inactive
16,CC(O)CCO (stereo not given),inactive
17,NC(=O)CN1CCCC1=O,inactive
18,Clc1nc(Cl)nc(Nc2ccccc2Cl)n1,inactive
19,C[C@H]1O[C@H](OC2[C@@H](O)[C@@H](O)C(O)[C@H](O)[C@H]2O)[C@@H](N)C[C@@H]1N=C(N)C(=O)O (stereo not given in full),inactive
20,O=[N+]([O-])c1cc(Cl)ccc1Cl,inactive

row,SMILES,Potency
1,Nc1ccc([N+](=O)[O-])cc1N,inactive
2,C1CCC(NC2CCCCC2)CC1,inactive
3,NC(=O)CCl,inactive
4,CC(C)NC(=O)N1CC(=O)N(c2cc(Cl)cc(Cl)c2)C1=O,inactive
5,C1=Cc2cccc3cccc1c23,inactive
6,CN1CSC(=S)N(C)C1,inactive
7,Clc1ccc(Cl)c(Cl)c1,inactive
8,Cc1ccc2c(C)cccc2c1,inactive
9,CC(C)C1(C)N=C(c2nc3ccccc3cc2C(=O)O)NC1=O (stereo not given),inactive
10,CN(C)c1ccc(C(=O)c2ccc(N(C)C)cc2)cc1,inactive
11,COP(=O)(OC)OC=C(Cl)Cl,inactive
12,CCN(CC)C(=O)/C(Cl)=C(\C)OP(=O)(OC)OC,inactive
13,Clc1ccc(C2(Cn3cncn3)OCCO2)c(Cl)c1,inactive
14,CNC(=O)Oc1ccccc1OC(C)C,inactive
15,O=Cc1cccc(Oc2ccccc2)c1,inactive
16,O=C(CBr)c1ccc(O)cc1,inactive
17,Clc1ccc(C(Cl)(Cl)Cl)cc1,inactive
18,Brc1ccc(Oc2cc(Br)c(Br)cc2Br)c(Br)c1,inactive
19,CCCCOC(=O)c1ccccc1C(=O)OCc1ccccc1,inactive
20,CCCCN(CCCC)N=O,inactive
